Data on 19 molecules can be found in the supplement of paper PMC5662767.

Counter-ions that a name gives are not always drawn.

This assay has as its system Drosophila S2 cl14 SmoIP sensor cells. The assay can be described thus: normalized SmoIP GFP fluorescence (untreated unstimulated = 0%, untreated Hh-stimulated = 100%); higher = more Smo activation sensor fluorescence. The settings on record: compound concentration: 2 uM, 24 h.
Setting [1] is: stimulation: Hh conditioned medium (+Hh).
The mark [2] stands for this setting: stimulation: mock conditioned medium (-Hh).
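Note: flow cytometry read-out as median GFP intensity of gated cells, compounds added 30 min before Hh-conditioned or mock medium, mock-treated cells serving as unstimulated baseline.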

Turning to `CCCN1CCOC2c3cc(O)ccc3OCC21` (stereo not drawn), the “normalized SmoIP GFP fluorescence” value is, setting by setting: under setting [1], 113%; under setting [2], -13.6%.

For `Cc1ccccc1-n1c(Cn2ncc3c(N)ncnc32)nc2cccc(C)c2c1=O`, the “normalized SmoIP GFP fluorescence” value under setting [1] was found to be 115% and the “normalized SmoIP GFP fluorescence” value under setting [2] was -6.79%.

Take `C[N+](C)(C)CCCCCCCCCC[N+](C)(C)C` [decamethonium-bromide]: the “normalized SmoIP GFP fluorescence” value is, setting by setting: under setting [1], 104%; under setting [2], -5.04%.

In the case of `CN1CCN(c2nc3ccccc3nc2Cl)CC1`, the “normalized SmoIP GFP fluorescence” value under setting [1] is 105% and the “normalized SmoIP GFP fluorescence” value under setting [2] is -1.34%.

With `C[C@]12CC[C@H](O)CC1=CC[C@@H]1[C@@H]2CC[C@]2(C)C(=O)CC[C@@H]12` [Dehydroepiandrosterone(DHEA)], the “normalized SmoIP GFP fluorescence” value under setting [1] was found to be 134% and the “normalized SmoIP GFP fluorescence” value under setting [2] was -12.4%.

With `CN1[C@@H]2C[C@@H](OC(=O)[C@H](CO)c3ccccc3)C[C@H]1[C@@H]1O[C@@H]12` [Scopolamine-hydrobromide], the “normalized SmoIP GFP fluorescence” value under setting [1] was determined as 113% and the “normalized SmoIP GFP fluorescence” value under setting [2] is -17.7%.

Turning to `C=CC[C@]1(O)CC[C@H]2[C@@H]3CCC4=CC(=O)CCC4=C3C=C[C@@]21C` [altrenogest], the “normalized SmoIP GFP fluorescence” value by setting is: under setting [1], 109%; under setting [2], -1.23%.

For the molecule `C[C@@H]1O[C@@H](O[C@H]2C[C@@H](O)[C@]3(CO)[C@H]4[C@H](O)C[C@]5(C)[C@@H](C6=CC(=O)OC6)CC[C@]5(O)[C@@H]4CC[C@]3(O)C2)[C@H](O)[C@H](O)[C@H]1O` [ouabain], the “normalized SmoIP GFP fluorescence” value runs as follows: under setting [1], 102%; under setting [2], -2.08%.

Regarding `Cc1cccc(C(C)c2c[nH]cn2)c1C` (stereo not drawn) [medetomidine-hcl], the “normalized SmoIP GFP fluorescence” value reads like this: under setting [1], 108%; under setting [2], -1.63%.

Regarding `C[C@H]1CNCCc2ccc(Cl)cc21` [lorcaserin-hcl], the “normalized SmoIP GFP fluorescence” value was 99.3% under setting [1] and -2.48% under setting [2].

For `O=C(NCC1CCOCC1)c1cnc(Nc2ccc(Cl)cc2Cl)nc1C(F)(F)F`, the “normalized SmoIP GFP fluorescence” value is 102% under setting [1] and -1.63% under setting [2].

On to `Cc1cc(SCc2sc(-c3ccc(C(F)(F)F)c(F)c3)nc2C)ccc1OCC(=O)O`, for which the “normalized SmoIP GFP fluorescence” value runs as follows: under setting [1], 106%; under setting [2], -1.74%.

As to `O=c1[nH]c2ccc(Cl)cc2c(N[C@@H]2CN3CCC2CC3)c1-c1nc2ccccc2[nH]1` [chir-124], the “normalized SmoIP GFP fluorescence” value under setting [1] came to 253% and the “normalized SmoIP GFP fluorescence” value under setting [2] was 23.9%.

Take `C[C@H]1CCC/C=C/[C@@H]2C[C@H](O)C[C@H]2[C@H](O)/C=C/C(=O)O1` [brefeldin-a]: the “normalized SmoIP GFP fluorescence” value was 101% under setting [1] and -4.58% under setting [2].

Consider `CCN(C)C(=O)Oc1cccc([C@H](C)N(C)C)c1` [rivastigmine-tartrate-exelon], for which the “normalized SmoIP GFP fluorescence” value was 95.8% under setting [1] and -3.05% under setting [2].

As to `COc1cc(-n2c(=S)[nH]c3ccccc3c2=O)c(Cl)cc1Cl` [mdivi-1], the “normalized SmoIP GFP fluorescence” value reads like this: under setting [1], 108%; under setting [2], -1.34%.

Regarding `N#CC(C#N)=Cc1ccc(O)c(O)c1` [ag-18-tyrphostin-23], the “normalized SmoIP GFP fluorescence” value runs as follows: under setting [1], 147%; under setting [2], -12%.

Regarding `C[C@]12CCC(=O)C(O)=C1CC[C@@H]1[C@@H]2CC[C@]2(C)C(=O)CC[C@@H]12` [Formestane], the “normalized SmoIP GFP fluorescence” value is 93.9% under setting [1] and -2.2% under setting [2].

`CCN1CCN(C(=O)Cc2ccc(Nc3ncc(F)c(Nc4ccc(C(=O)Nc5ccccc5Cl)cc4)n3)cc2)CC1` [Aurora-A-Inhibitor-I]: the “normalized SmoIP GFP fluorescence” value worked out at 151% under setting [1] and 2.11% under setting [2].
